Measured values published in PubChem BioAssay AID1159580 (chemical genetic matrix, 2015).
In all, about 5,500 compounds went through this assay and about 2,000 (36%) were called active. Inconclusive results (about 18%) are left out. Rule as the data show it: active = normalized growth mostly below about 0.91 (no sharp cut-off); inconclusive = no clear call, values can overlap the other calls; inactive = mostly above about 0.92. The list shows a part of the results.

Assay: chemical genetic growth profiling, strain panel (AID 1159580);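 also: tested at 20 µM; growth read once vehicle control cultures reached saturation at 30 °C; 1 = growth at the plate median or of vehicle wells; lower values mean less growth of the strain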
Details: S. cerevisiae deletion strains, growth OD

Measured: normalized growth

C[Se]C[C@H](N)C(=O)O
inactive: locus YAL013W, strain DEP1, hits give low values 0.981 | locus YAL040C, strain CLN3, hits give low values 1.05 | locus YCL061C, strain MRC1 (second series), hits give low values 0.983 | locus YDR150W, strain NUM1, hits give low values 1 | locus YDR363W, strain ESC2, hits give low values 0.949 | locus YER002W, strain NOP16, hits give low values 0.984 | locus YNL175C, strain NOP13, hits give low values 0.953 | locus YNL197C, strain WHI3, hits give low values 0.981 | locus YNL224C, strain SQS1, hits give low values 0.97 | locus YNL322C, strain KRE1, hits give low values 0.981 | locus YOR083W, strain WHI5 (second series), hits give low values 0.984 | locus YPL241C, strain CIN2, hits give low values 0.983
